SRC1 TRFRET art: TR-FRET detection interference compounds, primary screen, artefact control for PPARgamma SRC-1 recruitment agonists, biochemical, TR-FRET emission ratio; TR-FRET detection artefact counter-screen; active compounds read high; TR-FRET ratio at 8 µM; 0.34% of 99,000 active; in the data active = TR-FRET ratio above about 2300
SRC2 TRFRET art: TR-FRET signal artefacts, primary screen, artefact control for PPARgamma SRC-2 agonist project, biochemical | 0.4% of 200,000 active | TR-FRET artefact counter-screen; active compounds read high | TR-FRET ratio at 8 µM
PPARg SRC1 recr: PPARgamma agonists recruiting SRC-1 coactivator, primary screen, biochemical. Peroxisome proliferator-activated receptor gamma (Homo sapiens), P37231. PPARgamma-SRC-1 coactivator recruitment biochemical assay. activation, % at 8 µM. 0.41% of 200,000 active. AID 631, 2007; in the data active = activation above about 19%;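 note: 0% = DMSO and 100% = reference agonist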
Target sequence (P37231 whole entry, looked up): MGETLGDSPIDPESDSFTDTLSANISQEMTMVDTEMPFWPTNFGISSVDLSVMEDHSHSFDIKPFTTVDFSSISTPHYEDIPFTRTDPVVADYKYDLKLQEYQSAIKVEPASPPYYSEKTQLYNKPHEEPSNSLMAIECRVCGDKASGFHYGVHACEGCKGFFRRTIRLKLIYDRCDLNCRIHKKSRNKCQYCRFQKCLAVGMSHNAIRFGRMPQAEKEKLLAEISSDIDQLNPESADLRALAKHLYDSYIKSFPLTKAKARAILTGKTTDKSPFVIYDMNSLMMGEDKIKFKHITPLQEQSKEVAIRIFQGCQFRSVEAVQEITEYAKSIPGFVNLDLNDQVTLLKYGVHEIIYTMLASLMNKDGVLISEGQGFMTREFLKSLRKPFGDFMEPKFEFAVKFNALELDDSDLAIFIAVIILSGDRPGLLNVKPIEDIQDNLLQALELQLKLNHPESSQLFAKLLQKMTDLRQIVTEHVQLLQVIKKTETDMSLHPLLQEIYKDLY
PPARg SRC2 recr: agonists of PPARg-SRC-2 recruitment, primary screen, biochemical, HTS; Peroxisome proliferator-activated receptor gamma (Homo sapiens), P37231; PPARgamma LBD-SRC-2 recruitment; activation, % at 8 µM; 0.34% of 200,000 active; AID 1032, 2008; in the data active = activation above about 22%;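 note: 0% = vehicle and 100% = reference agonist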
SRC3 TRFRET art: TR-FRET detection interference compounds, artefact control for PPARgamma SRC-3 recruitment agonists, biochemical, TR-FRET ratio | TR-FRET artefact counter-screen, PPARgamma/SRC-3 format; active compounds read high | TR-FRET ratio at 8 µM | 0.39% of 99,000 active | AID 1048, 2008
PPARg SRC-3 ag: PPARgamma agonists recruiting SRC-3 coactivator, primary screen, biochemical | AID 731, 2007 | activation, % at 8 µM | biochemical PPARgamma/SRC-3 coactivator recruitment assay | 0.26% of 200,000 active; in the data active = activation above about 23%;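 note: 0% = DMSO and 100% = reference agonist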
An asterisk follows results filed as active; . = not tested or not shown. Most compounds without a hit are left out; they make up all but 0.9% or so of the library. Cut-off read from the data, not from the text of the source, unless noted: active = TR-FRET ratio above about 2000; inactive = the rest.

SMILES	SRC1 TRFRET art	SRC2 TRFRET art	PPARg SRC1 recr	PPARg SRC2 recr	SRC3 TRFRET art	PPARg SRC-3 ag
CCCCn1c(-c2cc(Cl)ccc2OC)n[nH]c1=S	.	1787	14	22*	.	19
CCOC(=O)N1CCC(Nc2ccc(N3C(=O)C4CCCCC4C3=O)cc2[N+](=O)[O-])CC1 (configuration not stated)	1737	1462	-2	-7	1540	-4
Cn1c(=O)c2[nH]c(-c3ccccc3)c(O)c2n(C)c1=O	2338*	1679	8	10	1758	11
Cc1nnc(SCC(=O)c2ccc(Cl)cc2)s1	2185	1552	4	5	1512	8
Cn1ccnc1SCC(=O)Nc1ccc(Cl)cn1	1762	1564	1	1	1335	3
Cc1ccc(Sc2cnn(-c3ccccc3)c(=O)c2Cl)cc1	.	2023*	9	19	.	7
CCN1/C(=C/C=C/C=C/c2sc3ccccc3[n+]2CC)Sc2ccccc21	14504*	10856*	448*	541*	13609*	339*
C(=N\Nc1nc2ccccc2[nH]1)/c1ccncc1	1761	1937	16	11	1586	9
CCN(CC)c1ccc2cc(-c3nc4ccccc4[nH]3)c(=O)oc2c1	.	1621	26*	5	.	9
CCSc1ccccc1C(=O)N1CCN(Cc2ccc3c(c2)OCO3)CC1	.	1434	0	4	.	8
Cc1nc2ccccc2nc1OCC(=O)NCC(F)(F)F	2331*	1705	4	5	1862	1
CCc1ccc(N2CSC3=C(C#N)C(c4cccs4)CC(=O)N3C2)cc1 (configuration not stated)	2307	2462*	10	35*	1937	8
CC1CCc2sc(C(=O)Nc3nnc(SCc4ccc(F)cc4)s3)cc2C1 (configuration not stated)	.	2241*	16	3	.	19
Cc1ccc(Cn2cc(SCC(=O)Nc3nccs3)c3ccccc32)cc1	.	2880*	-5	-2	.	2
Fc1ccc2nc(Nc3nc4cc5c(cc4s3)OCCO5)sc2c1	2154	2038*	8	3	2582*	4
Cc1ccc(-c2cc(-c3ccccc3)c(C#N)c(Br)n2)cc1	3299*	1632	56*	-2	1644	-1
Cn1c(=O)c2c(nc(SCC(=O)NCc3ccco3)n2C)n(C)c1=O	.	1715	2	15	.	4
Cc1cc(C)c2c(=O)[nH]c(SCC(=O)NCc3ccccc3)nc2n1	.	1619	-3	-1	.	-3
S=c1nc(SCc2ccccc2)[nH]c2ccccc12	2318*	2041*	-2	21	2007	15
COc1cc(NC(C)CCCN)c2ncccc2c1Oc1ccccc1 (configuration not stated)	2016	1639	2	-1	1571	6
Cc1ccc(NC(=O)C2OCCc3ccccc32)cc1Cl (configuration not stated)	1951	1694	0	-1	1500	2
C=C(C)Cn1cnc2cc(C)c(C)cc21	1424	1419	-2	-9	1528	-2
CCOc1cccc2cc(C(=O)Nc3cc(C)on3)c(=O)oc12	.	1720	38*	6	.	3
Cc1ccc2nc(-c3ccc(SCC(=O)N4CCc5ccccc54)nc3)[nH]c2c1	1724	1365	6	-2	2738*	3
C=CCNC(=O)c1ccc(-c2nc(-c3ccc(Cl)cc3Cl)cs2)cc1	.	1467	19*	6	.	5
SMILES	SRC1 TRFRET art	SRC2 TRFRET art	PPARg SRC1 recr	PPARg SRC2 recr	SRC3 TRFRET art	PPARg SRC-3 ag
COCCCNC(=O)CCCCCNS(=O)(=O)c1ccc(Br)cc1	1610	1656	5	4	1404	4
COc1cc(Cl)c(C)cc1NC(=O)CSc1nnc(CCC(=O)O)c(=O)[nH]1	1713	1567	4	8	1524	3
COc1cc(C(=O)N/N=c2/sc3ccccc3n2C)cc(OC)c1OC	1686	1548	-3	0	1477	0
CN1/C(=C\C(=O)COC(=O)Cn2nnc(-c3ccccc3)n2)C(C)(C)c2ccccc21	.	2474*	10	9	.	5
CCNC(=O)c1ccccc1SCc1ccccc1	1740	1479	-3	2	1473	1
Fc1ccc(CSc2ncnc3c2oc2ccccc23)cc1	2218	1720	15	10	1683	10
CCN(CC)c1ccc(N=Cc2ccc(N(CC)CC)cc2O)cc1	.	1964	14	27*	.	41*
CCOC(=O)C1=NN(c2cccc(Cl)c2)C2=NC(C)=C(C(=O)OC)C(c3cccs3)N12 (configuration not stated)	.	1618	9	27*	.	5
CCOC(=O)Nc1c(C(=O)OC)[nH]c2cc(OC)ccc12	.	1735	2	-3	.	3
Cn1nnnc1SCC(=O)Nc1cc(S(=O)(=O)N2CCCC2)ccc1Cl	1762	1756	3	15	1595	1
Cc1nc(SCC(=O)OCc2ccccc2)c(C#N)c(-c2ccccc2)c1C(=O)Nc1ccccc1	.	2287*	3	-2	.	11
Cc1cccn2c(=O)c3cc(C(=O)NCC4CCCO4)c(=N)n(Cc4cccnc4)c3nc12 (configuration not stated)	2542*	1761	17	4	1472	2
CCn1cc(S(=O)(=O)Nc2ccccc2C(F)(F)F)cn1	1890	1708	9	23*	1619	2
Cc1cc(C)c(S(=O)(=O)NCc2ccc3c(c2)cc(C)n3C)c(C)c1	.	2083*	10	-3	.	11
CCCCOC(=O)C(C)Nc1n[nH]c(=O)[nH]c1=O (configuration not stated)	.	1335	0	3	.	3
O=C(Cc1ccccc1[N+](=O)[O-])NCc1ccc2c(c1)OCO2	2325*	1512	12	4	1639	12
Cc1ccsc1/C=C1/NC(=O)N(Cc2ccc(F)cc2)C1=O	1906	1602	-7	-3	1624	-3
CN1/C(=C\C=N\O)C(C)(C)c2ccccc21	1991	1498	-3	1	1499	-1
Cc1onc(-c2c(F)cccc2Cl)c1C(=O)N1C=CC(C(F)(F)F)=NCC1	.	2038*	8	5	.	17

From PubChem BioAssay
